Some test systems named below: NCI-H23 lung; NCI-H226 lung; NCI-H322M lung; NCI-H460 lung; A549/ATCC NSCLC; 786-0 renal; COLO 205 colon; NCI-H522 lung; HOP-92 NSCLC; HOP-62 NSCLC.
Common to all, as to experiment: NCI-60 one-dose screen, 48 h (100 = growth as untreated, 0 = no growth, -100 = all killed)
Common to all, as to conditions: 10 µM

About 83,000 compounds went through this panel and 20% of them were active in at least one assay; those are over-represented in the sample as a whole.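 Interpretation: 100, growth as untreated; towards 0, rising growth inhibition; 0, no net growth; 0 to -100, cell death. Compounds scoring below 10 were considered active.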 A number with no mark means an inactive call. The source made the active and inactive calls.

Consider 15 compounds from PubChem BioAssay (NCI).

On to `C[C@]12CC[C@@H]3c4ccc(O)cc4CC[C@H]3[C@@H]1CC[C@@H]2NS(=O)(=O)c1ccc(C(F)(F)F)cc1`, for which the growth is 56.4% with NCI-H23 lung; 51.6% with NCI-H226 lung; 63.8% in the assay with NCI-H322M lung; 3.9% (active) with NCI-H460 lung; 23.5% with A549/ATCC NSCLC; 57.4% in the assay with 786-0 renal. The growth in the assay on COLO 205 colon is 9.34% (active).

With `OC(CNc1ccnc2cc(Cl)ccc12)CNC1CCCCC1` (configuration not stated), the growth with NCI-H23 lung was 86.7%; in the assay with NCI-H226 lung it was 105%; in the assay on NCI-H322M lung, 74.7%; in the assay with NCI-H460 lung, 109%; in the assay with NCI-H522 lung, 49.6%; with A549/ATCC NSCLC, 88.4%. Also, the figures for the growth in the assay with 786-0 renal and in the assay on COLO 205 colon were 87.9% and -25.4% (active), respectively.

As for `CC(=O)/C(=C/c1ccc(Br)cc1)C(=O)c1ccccc1`, the growth with NCI-H23 lung was 99.5%; in the assay with NCI-H226 lung it was 87.8%; in the assay on NCI-H322M lung it was 115%; in the assay on NCI-H460 lung it was 103%; with NCI-H522 lung, 85.2%; with A549/ATCC NSCLC it was 94%. The growth in the assay on 786-0 renal was 84.5%; with COLO 205 colon, 111%.

As to `O=C(N/N=C/c1cc([N+](=O)[O-])ccc1O)c1cccc2ccccc12`, the growth in the assay on NCI-H23 lung is 45.3%; in the assay on NCI-H226 lung, 42.6%; in the assay on NCI-H322M lung it was 45.4%; with NCI-H460 lung it was 20.7%; with NCI-H522 lung, 21.9%; in the assay with A549/ATCC NSCLC, 54.8%. Moreover, the growth is 36.5% with 786-0 renal and 48.9% in the assay on COLO 205 colon.

As for `COc1ccc(Cl)cc1Nc1nc(C(F)(F)F)ccc1C(=O)N/N=C/c1cc(OC)c(OC)c(OC)c1`, the growth with NCI-H23 lung was 54.9%; with NCI-H226 lung, 30.7%; with NCI-H322M lung it was 8.92% (active); in the assay with NCI-H460 lung, 21.4%; in the assay with HOP-92 NSCLC, -12% (active); with A549/ATCC NSCLC, 59.4%. Moreover, in the assay on COLO 205 colon, the growth was 12.8%.

Take `CCOc1ccccc1/C=N\N=C\c1ccccc1O`: the growth in the assay on NCI-H23 lung was 87.7%; in the assay with NCI-H226 lung it was 104%; in the assay on NCI-H322M lung, 93.8%; in the assay on NCI-H460 lung, 107%; with NCI-H522 lung it was 99.8%; with A549/ATCC NSCLC, 108%. Moreover, the growth with 786-0 renal is 106%; in the assay on COLO 205 colon, 108%.

Take `CC1(C)N=C(N)N=C(N)N1c1cccc(C#N)c1`: the growth is 75.2% with NCI-H23 lung; 67.9% with NCI-H226 lung; 64.6% in the assay on NCI-H322M lung; 22.3% in the assay on NCI-H460 lung; 65.6% in the assay on NCI-H522 lung; 29.4% in the assay on A549/ATCC NSCLC. The growth was 35.8% with 786-0 renal and 66.8% in the assay on COLO 205 colon.

Take `COc1ccc2nc3cc(Cl)ccc3c(NCCCNCCO)c2c1`: the growth in the assay on NCI-H23 lung was -21.7% (active); in the assay on NCI-H226 lung, -9.48% (active); with NCI-H322M lung, -22.6% (active); in the assay with NCI-H460 lung, -8.13% (active); in the assay on NCI-H522 lung, -86.5% (active); with A549/ATCC NSCLC it was -26.2% (active). Also, the growth in the assay with 786-0 renal was 6.46% (active).

For `O=C(CI)OCC(COC(=O)CI)OC(=O)CI`, the growth was 65.9% in the assay on NCI-H23 lung; 97.1% with NCI-H226 lung; 112% with NCI-H322M lung; 98.9% with NCI-H460 lung; 104% with A549/ATCC NSCLC; 45.9% in the assay on 786-0 renal. In addition, the growth in the assay with COLO 205 colon is 33.2%.

For `CC(=O)C1CCC2C3CC=C4CC(SC(=N)N)CCC4(C)C3CCC12C` (configuration not stated), the growth in the assay with NCI-H23 lung is 61.8%; with NCI-H226 lung, 56.6%; in the assay on HOP-62 NSCLC it was 82.5%; with NCI-H460 lung it was 16.7%; in the assay on HOP-92 NSCLC, 30.2%; with NCI-H522 lung it was 61.5%. In addition, the growth in the assay on A549/ATCC NSCLC is 47.5%; in the assay on 786-0 renal, 48%; in the assay with COLO 205 colon it was -100% (active).

`O=C(Nc1nc(-c2ccccc2)nc2c1sc(=S)n2-c1ccccc1)C(F)(F)F`: the growth in the assay with NCI-H23 lung is 89.9%; with NCI-H226 lung it was 90.3%; in the assay on HOP-62 NSCLC it was 101%; with NCI-H460 lung it was 99.3%; with HOP-92 NSCLC it was 81.4%; in the assay on NCI-H522 lung, 86.6%. The growth was 74.9% with A549/ATCC NSCLC, 98.9% in the assay with 786-0 renal and 115% in the assay on COLO 205 colon.

As for `CC(=O)N[C@H](C(=O)N[C@@H](CCCNC(=N)N)C(=O)N[C@@H](CCCCN)C(=O)N[C@@H](CCCNC(=N)N)C(=O)N[C@]1(C)CCCCCC/C=C\CCC[C@@](C)(C(=O)N[C@@H](CCCNC(=N)N)C(=O)N[C@@H](CCC(=O)O)C(=O)N[C@@H](CC(C)C)C(=O)N[C@H](C(=O)N[C@@H](CCC(=O)O)C(N)=O)C(C)C)NC(=O)[C@H](CCC(N)=O)NC(=O)[C@H](CC(C)C)NC(=O)[C@H](CC(C)C)NC(=O)[C@H](CCCNC(=N)N)NC(=O)[C@H](CCCNC(=N)N)NC(=O)[C@H](CC(C)C)NC1=O)C(C)C`, the growth in the assay with NCI-H23 lung was 1.83% (active); with NCI-H226 lung it was 9.55% (active); in the assay on HOP-62 NSCLC, -31.5% (active); in the assay on NCI-H460 lung it was -9.29% (active); in the assay with HOP-92 NSCLC it was -63.6% (active); in the assay with NCI-H522 lung, 28.7%. Moreover, the values for the growth in the assay on A549/ATCC NSCLC, in the assay with 786-0 renal and with COLO 205 colon were 12.4%, -51.4% (active) and -29.5% (active), respectively.

As for `Cc1ccc(C(=O)/C=C/c2ccccc2)s1`, the growth with NCI-H23 lung is 109%; with NCI-H226 lung, 93.8%; in the assay with HOP-62 NSCLC, 120%; in the assay on NCI-H460 lung it was 108%; in the assay with HOP-92 NSCLC, 144%; in the assay with NCI-H522 lung it was 93.5%. Moreover, the growth with A549/ATCC NSCLC is 101%; with 786-0 renal it was 86.7%; with COLO 205 colon it was 134%.

On to `N#CCc1csc(Cc2ccccc2)n1`, for which the growth in the assay with NCI-H23 lung is 97.2%; with NCI-H226 lung, 101%; with HOP-62 NSCLC it was 104%; in the assay with NCI-H460 lung it was 102%; with HOP-92 NSCLC, 117%; with NCI-H522 lung, 88.9%. The growth is 95.1% with A549/ATCC NSCLC, 108% in the assay with 786-0 renal and 117% in the assay on COLO 205 colon.

Regarding `COc1cc(/C=C/c2cc(/C=C/c3ccc(O)c(OC)c3)nc(N)n2)ccc1O`, the growth in the assay with NCI-H23 lung is -2.79% (active); in the assay with NCI-H226 lung, 11.7%; in the assay on HOP-62 NSCLC it was 4.85% (active); in the assay on NCI-H460 lung it was 5.54% (active); in the assay on HOP-92 NSCLC, -21.2% (active); in the assay on NCI-H522 lung, -41.3% (active). Besides, the growth with A549/ATCC NSCLC is 10.1%; in the assay on 786-0 renal it was -58.9% (active); in the assay with COLO 205 colon, -50.4% (active).
